MmCpn inh: Inhibitors of TCP-1 ring complex (TRiC) of Methanococcus maripaludis (MmCpn): qHTS | purified Mm-Cpn ATPase, ADP Transcreener TR-FRET | Potency, µM (highest dose often 76.9 µM), hits mostly inhibitors | hit rate 0.031% among 330,000; also: nearly all actives have a fitted effect of over 80% in size
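Measured: ADP formation by purified Mm-CPN. Conditions: 25 nM protein, 10 uM ATP, Tris pH 7.4 with Mg2+, K+ and DTT, 37°C for 30 min. Detection: Transcreener HTRF after 30 min at room temperature.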
PTHR1 ag: qHTS for PTHR1 Agonists: Primary Screen | AID 743266, 2014 | HEK293 GP2 PTHR1 cells, GloSensor cAMP luminescence, 1 h | Parathyroid hormone/parathyroid hormone-related peptide receptor (Homo sapiens), Q03431 | Potency, µM (top dose mostly 115 µM), most hits filed as activators | hit rate 0.075% among 410,000; also: nearly all actives have a fitted effect of over 55% in size
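HEK-293-derived GP2 cells expressing PTHR1 and a GloSensor cAMP reporter, 3,000/well, plated overnight, given luciferin plus IBMX (each 0.5 mM as added) for 1 h at 37 °C, then compound for 1 h at 37 °C. Luminescence was read after 15 min at room temperature.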
ERG-DNA inh: qHTS for Small Molecule Inhibitors of the ERG Ets/DNA interaction | Potency, µM (doses to about 76.9 µM), actives largely listed as inhibitors | fluorescence polarization, His-ERG Ets domain / labelled DNA | hit rate 0.028% among 370,000 | Transcriptional regulator ERG (Homo sapiens), P11308; active = well fitted inhibition curve with a large enough effect in the polarisation, with a control signal flat; inconclusive = small, poorly fitted or top-dose-only effect, or effect the other way, or a change in a side signal; inactive = no such curve, though single readings can be large or run the other way; the % refers to the polarisation;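 also: polarization taken with two DNA probes labelled with fluorescein and Texas red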
Target sequence (P11308 whole entry, looked up, the tested form may be a part): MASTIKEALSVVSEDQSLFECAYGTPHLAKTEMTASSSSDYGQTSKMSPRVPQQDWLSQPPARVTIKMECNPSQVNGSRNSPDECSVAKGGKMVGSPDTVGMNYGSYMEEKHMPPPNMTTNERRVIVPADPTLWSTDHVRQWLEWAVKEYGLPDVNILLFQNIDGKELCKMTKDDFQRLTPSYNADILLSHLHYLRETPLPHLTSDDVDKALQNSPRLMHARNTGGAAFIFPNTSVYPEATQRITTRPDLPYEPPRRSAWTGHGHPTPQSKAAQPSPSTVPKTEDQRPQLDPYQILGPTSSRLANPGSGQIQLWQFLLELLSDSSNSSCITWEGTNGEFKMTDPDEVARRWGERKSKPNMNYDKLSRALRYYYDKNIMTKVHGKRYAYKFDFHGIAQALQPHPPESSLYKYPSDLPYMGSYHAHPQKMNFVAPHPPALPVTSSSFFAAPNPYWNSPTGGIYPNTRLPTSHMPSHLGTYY
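His-tagged ERG Ets domain (1 uM in the protein solution; 300mM KCl, 50mM Tris-HCl, 1mM EDTA, 1mM DTT, pH 7.5) received compound, then a probe mix of 5 nM fluorescein-DNA and 100nM Texas-615-DNA. Fluorescence polarization was read for both dyes.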
CCT chaperon mod: High-Throughput Screening for Modulators of Cytosolic Chaperonin Activity. purified chaperonin ATPase assay, HTRF ADP detection, 30 min. activity change, % (test concentration not listed), hits read low. hit rate 0.3% among 360,000. AID 651819, 2012; in the data active = activity change below about -30%
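Enzyme 40 or 20 nM (batch-dependent) in Tris pH 7.4/KCl/MgCl2/DTT; cpd 76 uM single point; ATP 10 uM; 30 min 37 °C; Transcreener ADP HTRF detection, 30 min RT; ratio 665/615.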
RGS4 inh: Inhibitors of Regulator of G Protein Signaling (RGS) 4: qHTS; Regulator of G-protein signaling 4 (Homo sapiens), P49798; Transcreener GDP fluorescence polarization, RGS4-accelerated GTP hydrolysis; Potency, µM (doses to about 114 µM), most hits filed as inhibitors; hit rate 0.039% among 390,000; AID 504845, 2011; also: nearly all actives have a fitted effect of over 75% in size
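MLSMR compounds (23 nl, pin-transferred) preincubated 10 min at room temperature with a 500nM (2x) first reagent, then RGS4 at 900nM (2x) plus Transcreener GDP mix added; fluorescence polarization (620/688 nm) read before and after 90 min at 30 °C.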
Hits are given with their value; - = inactive; ? = inconclusive; . = no result given; [ ] = another dose, or the depositor's remark. Hits are enriched below; roughly 0.36% of the tested compounds scored in any of these assays. Unless noted, calls follow the shape of the dose curve; as a rule, active = well fitted curve in the direction sought with a large enough effect; inconclusive = small, poorly fitted or top-dose-only effect, or another doubt; inactive = no such curve, though single readings can be large; an effect the other way counts as inactive or inconclusive.

SMILES	MmCpn inh	PTHR1 ag	ERG-DNA inh	CCT chaperon mod	RGS4 inh
Cc1ccc(C(=O)Nn2cnc3scc(-c4cccs4)c3c2=O)c(O)c1	-	-	-	-46.9	-
COc1cccc(-c2csc(N3CCC(C(N)=O)CC3)n2)c1	-	.	.	.	.
O=C(Cc1ccccc1[N+](=O)[O-])Nc1nccs1	-	-	-	-33	-
COCc1nn2c(N)c(-c3ccccc3)cnc2c1-c1ccccc1	-	-	-	-44	-
CCn1cc(C(=O)N2CCCc3ccccc32)c2cc(OC)c(OC)cc2c1=O	-	-	-	-30.2	-
CCOc1cccc(CNCc2ccc(C(=O)O)cc2)c1	-	-	-	-70	-
COc1ccccc1-n1cnc2sc(C)c(C)c2c1=O	-	-	-	-94	-
Cc1ccc(Nc2ncnc3sc(C)c(C)c23)cc1	-	-	-	-	-
COCc1c(C(=O)Nc2cccc(S(=O)(=O)N3CCCCC3)c2)oc2ccccc12	-	-	-	-74	-
Cn1nnnc1Sc1ncnc2scc(-c3ccc(-c4ccccc4)cc3)c12	?	-	.	.	-
COc1ccc(-c2cc3nc(C)cc(N4CCN(C(=O)c5ccoc5)CC4)n3n2)cc1	.	-	.	-	.
CC1CCCN(C(C(=O)Nc2ccc3c(c2)OCO3)c2ccccc2)C1 (configuration not stated)	-	-	-	-	-
CCOc1cc(-c2nnc(SCC(=O)NCc3ccccc3)nc2-c2ccc(OC)c(OCC)c2)ccc1OC	.	-	-	.	-
O=C(C1CCN(S(=O)(=O)c2ccc(Cl)cc2)CC1)N1CCOCC1	-	-	-	-	-
CCOc1ccccc1CNC(=O)CCCN1C(=O)CCn2nc(-c3cccn3C)cc21	.	-	-	.	-
O=S(=O)(c1ccccc1)c1nnn2c1nc(N1CCN(c3ccccc3)CC1)c1cc(Cl)ccc12	.	-	-	.	-
COc1ccc(OC)c(NC(=O)c2c(C)oc3ncnc(N4CCOCC4)c23)c1	.	-	-	.	-
O=c1cc(-c2ccc(O)cc2)oc2cccc(O)c12	.	.	.	.	2.12µM
CCCc1cc(=O)n2[nH]c(C)c(-c3ccccc3)c2n1	-	-	-	-57	-
CC(=O)Nc1nc(=S)ss1	-	-	-	-	-
O=C(Cc1cccs1)N1CCN(S(=O)(=O)c2ccc(F)c(F)c2)CC1	-	-	-	-	-
O=C(Nc1ccccc1)c1cccnc1NCCc1ccccc1	-	-	-	-91.1	-
COc1ccc2c(CNC3CCC(C)CC3)c(C(=O)O)n(Cc3ccccc3)c2c1 (configuration not stated)	.	-	-	.	-
O=C(COC(=O)c1cc(=O)[nH]c2ccc(Br)cc12)c1ccccc1	-	-	-	-33.2	-
COc1cc(/C=C2\SC(c3ccc(C)cc3)=NC2=O)cc(OC)c1OC	-	-	.	-64.0	-
SMILES	MmCpn inh	PTHR1 ag	ERG-DNA inh	CCT chaperon mod	RGS4 inh
Cc1ccc(NC(=O)CC(C)S(=O)(=O)c2ccc3c(c2)NC(=O)CO3)c(C)c1 (configuration not stated)	.	-	-	.	-
O=C(NCc1ccc(F)cc1)C(=O)NCC(c1ccc2c(c1)OCO2)N1CCOCC1 (configuration not stated)	.	-	-	.	-
Cn1cccc1C(=S)N1CCOCC1	-	-	-	-	-
CCCc1cc(=O)n2[nH]c(C)c(-c3ccccc3OC)c2n1	.	-	.	-	.
Cc1sc2ncnc(N)c2c1C	-	-	-	-55.3	-[11.4 µM]
CC(=O)OC1(C(C)=O)CCC2C3CC(C(F)(F)F)C4=CC(=O)CCC4(C)C3CCC21C (configuration not stated)	.	-	-	-	-
Cc1ccccc1C(=O)Nc1nc(=S)ss1	-	-	-	-57	-
NC(=O)C1CCN(c2nc(-c3ccc(N4CCCCC4)nc3)cs2)CC1	-	.	.	.	.

Source: PubChem BioAssay
